Laboratory results as given in PubChem BioAssay (NCI).
About 79,000 compounds went through this panel and 15% of them were active in at least one assay; those are over-represented in the sample as a whole. Activity calls are given as the source filed them. Cut-off read from the data, not from the text of the source: active = growth inhibition above about 70%; inactive = the rest.

Key:
[1] = NCI Yeast Anticancer Drug Screen. Data for the rad52 strain (AID 147);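 note: 0% = growth of vehicle-treated control cultures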; details: S. cerevisiae rad52 mutant growth inhibition, hits give high values
Outline: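 DNA repair-defective yeast; compound exposure; growth scored against vehicle controls.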

[2] = NCI Yeast Anticancer Drug Screen. Data for the wt1 strain (AID 149);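 note: 0% = growth of vehicle-treated wt1 cultures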; details: S. cerevisiae wt1 strain (SPY 50644) growth inhibition, hits give high values
Outline: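 Measured: growth of wt1 yeast under compound versus vehicle treatment, reported as inhibition.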

[3] = NCI Yeast Anticancer Drug Screen. Data for the rad50EPP+ strain (AID 151);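 note: 0% = growth of vehicle-treated control cultures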; details: S. cerevisiae rad50 mutant strain, hits give high values
Outline: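 rad50EPP+ yeast treated with test compounds. Readout: growth vs vehicle control.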

[4] = NCI Yeast Anticancer Drug Screen. Data for the mgt1 strain (AID 153); details: S. cerevisiae mgt1 mutant growth inhibition, hits give high values
Outline: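 Growth inhibition relative to vehicle controls was scored for the mgt1 yeast strain after compound exposure.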

[5] = NCI Yeast Anticancer Drug Screen. Data for the rad50 strain (AID 155);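 note: 0% = growth of vehicle-only cultures of the same strain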; details: S. cerevisiae rad50 strain growth inhibition, hits give high values
Outline: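 Growth of the mutant yeast was measured after compound exposure and referenced to vehicle-treated cultures.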

[6] = NCI Yeast Anticancer Drug Screen. Data for the mec2-1 strain (AID 157); details: S. cerevisiae mec2-1 strain, hits give high values
Outline: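 Growth inhibition is read against vehicle-treated controls after compound exposure of the mec2-1 yeast strain, which is defective in DNA damage repair or cell cycle control.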

[7] = NCI Yeast Anticancer Drug Screen. Data for the rad14 strain (AID 159);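 note: 0% = growth of vehicle-treated control cultures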; details: S. cerevisiae rad14 strain growth inhibition, hits give high values
Outline: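 Here, inhibition of yeast growth was measured after compound exposure, using a strain with a genetic defect in DNA damage repair and vehicle-treated cultures as the reference.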

[8] = NCI Yeast Anticancer Drug Screen. Data for the sgs1 mgt1 strain (AID 161);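 note: 0% = growth of cultures given vehicle only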; details: S. cerevisiae sgs1 mgt1 strain, hits give high values
Outline: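 Compounds are added to genetically altered yeast, and growth is compared with cultures given vehicle alone to give percent inhibition.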

[9] = NCI Yeast Anticancer Drug Screen. Data for the CLN2oe strain (AID 163);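 note: 0% = growth of vehicle-only control cultures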; details: S. cerevisiae CLN2oe strain, hits give high values
Outline: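 Compound-treated yeast; growth vs vehicle ctrl = % inhibition. Genetically altered strain (cell-cycle control).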

[10] = NCI Yeast Anticancer Drug Screen. Data for the cln2 rad14 strain (AID 165);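 note: 0% = growth equal to vehicle treated cultures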; details: S. cerevisiae cln2 rad14 strain, hits give high values
Outline: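 Growth inhibition, relative to vehicle-treated controls, is the read-out. The test organism is a yeast strain with defined genetic alterations, cln2 rad14.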

[11] = NCI Yeast Anticancer Drug Screen. Data for the bub3 strain (AID 167); details: S. cerevisiae bub3 mutant strain, hits give high values
Outline: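 Whole-cell yeast assay. The mutant strain was incubated with compounds, and growth inhibition was determined by comparison with vehicle-treated cells.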

[12] = NCI Yeast Anticancer Drug Screen. Data for the wt2 strain (AID 169);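 note: 0% = growth of vehicle-treated yeast cultures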; details: S. cerevisiae wt2 strain growth inhibition, hits give high values
Outline: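 Compound exposure of yeast; growth compared with vehicle controls; inhibition reported.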

[13] = NCI Yeast Anticancer Drug Screen. Data for the sgs1 strain (AID 173);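 note: 0% = growth of vehicle-only control cultures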; details: S. cerevisiae sgs1 mutant, hits give high values
Outline: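 Compounds applied to genetically altered yeast; growth compared with vehicle-treated cultures to give % inhibition.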

[14] = NCI Yeast Anticancer Drug Screen. Data for the mlh1 rad18 strain (AID 175); details: S. cerevisiae mlh1 rad18 strain growth inhibition, hits give high values
Outline: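 Cells of a genetically altered yeast strain, deficient in DNA damage repair, were treated with compound. Their growth was then compared with that of vehicle-treated cultures to give inhibition.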

[15] = NCI Yeast Anticancer Drug Screen. Data for the rad18 strain (AID 177); details: S. cerevisiae rad18 mutant growth inhibition, hits give high values
Outline: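 Compounds are applied to a repair-deficient yeast strain, and growth is compared with that of vehicle-treated cultures to give percent inhibition.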

[16] = at 5.0 µM (retest, dose inferred, filed as 0.5)
[17] = at 50.0 µM (retest, dose inferred, filed as 5.0)

Measured: growth inhibition

COc1ccc(/C=C/C(=O)C(C)(C)Br)cc1
inactive: [1]; at 1.2 µM 45% | [2]; at 1.2 µM 4% | [2]; at 3.7 µM 12% | [2]; at 11.0 µM 15% | [2]; at 33.0 µM 19% | [2]; at 100.0 µM 33% | [4]; at 1.2 µM 0% | [4]; at 3.7 µM 9% | [4]; at 11.0 µM 18% | [4]; at 33.0 µM 27% | [5]; at 1.2 µM 41% | [6]; at 1.2 µM 24% | [6]; [16] 11% | [7]; at 1.2 µM 28% | [7]; at 3.7 µM 69% | [9]; at 1.2 µM 0% | [9]; at 3.7 µM 3% | [9]; at 11.0 µM 20% | [9]; at 33.0 µM 36% | [10]; [16] 52% | [11]; at 1.2 µM -9% | [11]; at 3.7 µM -7% | [11]; [16] 26% | [11]; at 11.0 µM 4% | [11]; at 33.0 µM 25% | [12]; at 1.2 µM 2% | [12]; at 3.7 µM 10% | [12]; at 11.0 µM 26% | [12]; at 33.0 µM 37% | [13]; at 1.2 µM 69%
active: [1]; at 3.7 µM 89% | [1]; at 11.0 µM 95% | [1]; at 33.0 µM 97% | [1]; at 100.0 µM 98% | [3]; at 1.2 µM 79% | [3]; at 3.7 µM 93% | [3]; at 11.0 µM 96% | [3]; at 33.0 µM 97% | [3]; at 100.0 µM 98% | [4]; at 100.0 µM 71% | [5]; at 3.7 µM 74% | [5]; [16] 75% | [5]; at 11.0 µM 88% | [5]; at 33.0 µM 93% | [5]; [17] 96% | [5]; at 50.0 µM 94.5% | [5]; at 100.0 µM 96% | [6]; at 3.7 µM 71% | [6]; at 11.0 µM 96% | [6]; at 33.0 µM 97% | [6]; [17] 98% | [6]; at 50.0 µM 96.6% | [6]; at 100.0 µM 97% | [7]; at 11.0 µM 93% | [7]; at 33.0 µM 96% | [7]; at 100.0 µM 99% | [8]; [16] 86% | [8]; [17] 97% | [8]; at 50.0 µM 93.7% | [9]; at 100.0 µM 89% | [10]; [17] 92% | [10]; at 50.0 µM 91.5% | [11]; [17] 99% | [11]; at 50.0 µM 73.3% | [11]; at 100.0 µM 82% | [12]; at 100.0 µM 89% | [13]; at 3.7 µM 87% | [13]; at 11.0 µM 91% | [13]; at 33.0 µM 92% | [13]; at 100.0 µM 95% | [14]; [16] 89% | [14]; [17] 99% | [14]; at 50.0 µM 94.4% | [15]; at 1.2 µM 96% | [15]; at 3.7 µM 97% | [15]; at 11.0 µM 97% | [15]; at 33.0 µM 97% | [15]; at 100.0 µM 98%
